From PubChem BioAssay
An excerpt weighted towards active compounds, which were near 2.2% of everything screened.
HTR5A ag ctr: HTR5A agonism, opioid heterodimer counter-screen | P47898 | HTR5A agonist assay, luminescence, cell-based | activation, % at 9.3 µM | 340,000 tested, 0.61% active; in the data active = activation mostly above about 9.5%, no sharp cut-off; inactive = mostly below about 7.6%;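 note: 0% = cells with vehicle only and 100% = reference agonist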
HTR2A ag: mouse HTR2A agonism via beta-arrestin recruitment; 360,000 tested, 0.66% active; activation, % at 7.6 µM; CHO-K1 mHTR2A beta-arrestin complementation, luminescence; percent of 30 µM serotonin response;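 active = activation above a run cutoff, the mean activation of all tested compounds plus 3 SD, cut at about 14% in these data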;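 note: 0% = plate median of compound wells and 100% = 30 µM serotonin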
HTR5A inv ag: inverse agonist of human HTR5A in OPRM1-OPRD1 counter-screen; inhibition, % at 9.3 µM; 340,000 tested, 0.083% active; HTR5A cell line, luminescence, inverse agonism; in the data active = inhibition mostly above about 23%, no sharp cut-off; inactive = mostly below about 18%;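 note: 0% = cells with DMSO and 100% = no-cell wells with DMSO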
sPLA2-III inh: Inhibits HGIII-sPLA2 liposome hydrolysis, primary screen; Q9NZ20; QFRET BODIPY PC-A2 liposome hydrolysis, fluorescence; inhibition, % at 12.2 µM; 370,000 tested, 0.56% active; AID 743126;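 active = inhibition above mean plus 3 SD of compounds lying within the high and low control bounds, cut at about 19% in these data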;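 note: 0% = median of test compound wells and 100% = no enzyme DMSO wells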
Target sequence (Q9NZ20 whole entry, looked up): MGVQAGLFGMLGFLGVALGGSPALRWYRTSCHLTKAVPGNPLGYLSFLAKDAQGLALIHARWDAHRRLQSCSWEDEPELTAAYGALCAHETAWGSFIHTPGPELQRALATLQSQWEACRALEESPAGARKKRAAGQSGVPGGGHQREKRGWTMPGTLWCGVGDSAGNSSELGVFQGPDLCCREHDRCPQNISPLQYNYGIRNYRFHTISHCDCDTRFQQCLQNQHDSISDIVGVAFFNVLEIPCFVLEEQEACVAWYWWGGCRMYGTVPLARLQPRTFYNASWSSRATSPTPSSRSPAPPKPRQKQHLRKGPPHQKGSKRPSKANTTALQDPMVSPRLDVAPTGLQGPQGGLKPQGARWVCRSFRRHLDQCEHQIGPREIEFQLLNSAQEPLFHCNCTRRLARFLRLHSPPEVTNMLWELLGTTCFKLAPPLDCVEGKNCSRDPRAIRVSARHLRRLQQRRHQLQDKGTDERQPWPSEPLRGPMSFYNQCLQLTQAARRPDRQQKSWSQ
OPRM1-OPRD1 inv: inverse agonists of human mu-delta opioid receptor heterodimerization. P35372+P41143. cell-based MOR-DOR heterodimer luminescence, inverse agonism. inhibition, % at 9.3 µM. 340,000 tested, 0.21% active. AID 504357; in the data active = inhibition above about 22%, passing the limit was not always enough;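 note: 0% = cells with DMSO and 100% = wells without cells with DMSO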
MOR-DOR ag-1: agonists of human mu-delta opioid receptor heterodimerization. activation, % at 9.3 µM. 340,000 tested, 0.3% active. cells, OPRM1-OPRD1 heterodimerization, luminescence. P35372+P41143;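 note: 0% = vehicle-treated cells and 100% = reference agonist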
MOR-DOR ag-2: counter-screen for HTR5A agonists: OPRM1-OPRD1 heterodimerization agonism; shares compounds with HTR5A ag ctr; U2OS counter-screen cells, complementation luminescence, 3 h; activation, % at 9.3 µM; 800 tested, 13% active; AID 504913
HTR5A ag confirm: confirmation of human HTR5A agonists. HTR5A agonist cell assay, luminescence. AID 504915. activation, % at 9.3 µM. shares compounds with HTR5A ag ctr. 800 tested, 17% active; in the data active = activation above about 17%;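 note: 0% = cells with vehicle only and 100% = full reference agonist response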
* hit, by the source's call; nt = not tested or not shown. Cut-off read from the data, not from the text of the source, unless noted: active = activation above about 18%; inactive = the rest.

SMILES	HTR5A ag ctr	HTR2A ag	HTR5A inv ag	sPLA2-III inh	OPRM1-OPRD1 inv	MOR-DOR ag-1	MOR-DOR ag-2	HTR5A ag confirm
CCOC(=O)C1=CCC(c2ccc([N+](=O)[O-])cc2)N(S(=O)(=O)c2ccc(C)cc2)C1 (stereo unspecified)	nt	nt	nt	-8.4	nt	nt	nt	nt
CCCCNC(=O)CCn1c(=O)c2ccccc2n(Cc2ccc(Cl)cc2)c1=O	17.8*	5.8	-47.4	1.1	4.9	-0.8	1.1	-1.9
CCN(CC)c1ccc2cc(-c3nc4ccccc4[nH]3)c(=O)oc2c1	7.5	0.0	-24.7	nt	-5.7	1.1	nt	nt
COc1cccc(N2CCN(C(=O)CCCCCn3c(=S)[nH]c4cc5c(cc4c3=O)OCO5)CC2)c1	20.8*	-3.0	-78.5	1.4	-39.9	7.7	6.0	21.4*
O=S(=O)(NCc1ccc2c(c1)OCO2)c1ccc(F)c(F)c1	14.9*	6.7	-19.1	-6.7	5.6	-1.1	1.1	2.1
COc1cccc(N2CCN(Cc3ccco3)CC2)c1	15.3*	-1.8	-42.5	5.0	7.2	-1.4	0.9	-5.9
CNC(=S)N1N=C(c2ccc(C)cc2)CC1c1ccc(Br)cc1 (stereo unspecified)	18.0*	1.2	-43.0	3.1	-7.1	1.5	1.4	4.1
CC(C)NC(=O)N[C@H]1C[C@@H]2O[C@@H](CO)CC[C@@H]2O[C@@H]1CCc1ccc(-c2ccccc2F)cc1	nt	nt	nt	-11.5	nt	nt	nt	nt
COc1ccc(C(=O)NCc2c(C)nn(Cc3ccccc3)c2C)cc1S(=O)(=O)N1CCOCC1	16.6*	8.1	-42.2	-3.5	12.5	-3.1	0.5	-0.3
CCC(=O)NC(=S)Nc1ccc(-c2nc3ccccc3s2)cc1	1.2	9.5	-3.1	-3.7	5.5	-1.1	nt	nt
Cc1ccc(S(=O)(=O)NC(CCCNC(=O)OCc2ccccc2)C(=O)O)cc1 (stereo unspecified)	nt	nt	nt	11.6	nt	nt	nt	nt
CC(C)(C)c1ccc(C(=O)Nc2nnc(Cc3c[nH]c4ccccc34)s2)cc1	21.0*	5.0	-53.0	-77.7	-43.2	8.1	0.5	0.6
CC(C)N1CCc2c(sc(NC(=O)c3ccc4ccccc4c3)c2C(N)=O)C1	18.3*	0.1	-27.1	-20.9	-17.4	3.4	4.1	18.4*
Cc1ccc2[nH]c(C)c(/C=N/Nc3nc4ccccc4s3)c2c1	20.1*	-0.2	-55.1	3.7	-31.9	7.3	1.5	3.1
Cc1nn(Cc2ccc(F)cc2)c2sc(C(=O)Nc3nccs3)cc12	21.2*	-3.8	-56.5	-5.5	-66.3	9.2	3.7	0.4
COc1ccccc1CCC[C@@H](CCS(=O)(=O)C(C)C)CC1CCCCC1	nt	nt	nt	-4.2	nt	nt	nt	nt
O=C(CCl)N(c1ccc(Cl)cc1)c1c[nH]c2ccccc12	16.4*	0.0	-26.6	-20.2	-12.0	2.4	0.7	20.7*
CCCC[C@H]1C2CC(OC(=O)Nc3ccc(F)cc3)C(C2)[C@H]2CCCCN21 (stereo partly specified)	nt	nt	nt	-0.4	nt	nt	nt	nt
N#Cc1ccc(/C=C2\CC3(OC(=O)c4ccc(Cl)cc4)CCCN2C3)cc1 (stereo unspecified)	nt	nt	nt	-5.8	nt	nt	nt	nt
O=C(c1ccco1)N1CCN(C(=O)c2ccc(-c3cccc(C(F)(F)F)c3)o2)CC1	35.3*	0.8	-92.1	-4.2	9.3	-1.4	0.2	23.4*
O=C(NCCc1c[nH]c2ccccc12)C(=O)NCC1OCCCN1S(=O)(=O)c1cc(F)ccc1F (stereo unspecified)	36.0*	4.1	-150.7	-65.0	13.6	-2.9	-1.5	-11.2
CC(C)(C)OC(=O)N1CCC(NC(=O)c2ncn(Cc3ccccc3)c2C(=O)NC2CCN(C(=O)OC(C)(C)C)CC2)CC1	14.8*	-1.8	-24.7	-5.1	-10.6	1.9	4.6	9.9
CCNC(=O)c1ccc(-n2nc(C(F)(F)F)c3c2CCCC3)cc1	16.4*	-3.3	-78.8	-7.4	3.6	-0.7	0.9	35.9*
Cc1ccc(C(=O)Nc2ccc3c(c2)C(=O)NC3=O)cc1	3.9	-3.0	-11.5	1.4	-21.3	3.6	nt	nt
CCN(CC)C(=O)c1ccc(S(=O)(=O)N2CCC(c3nc4ccccc4s3)CC2)cc1	21.0*	-1.8	-55.2	-0.7	-15.0	2.4	5.2	4.0
SMILES	HTR5A ag ctr	HTR2A ag	HTR5A inv ag	sPLA2-III inh	OPRM1-OPRD1 inv	MOR-DOR ag-1	MOR-DOR ag-2	HTR5A ag confirm
O=C(COC(=O)c1ccccc1[N+](=O)[O-])NNC(=O)c1cccs1	15.6*	-1.1	-3.0	-1.7	7.1	-1.3	-0.1	0.1
O=C(CCS(=O)(=O)c1ccccc1)NC1CCCCC1	3.4	-2.2	4.2	-1.0	9.3	-1.7	nt	nt
CN1CCCN(C(=O)C2CCCN(C(=O)c3ccc4c(c3)NC(=O)CS4)C2)CC1 (stereo unspecified)	nt	nt	nt	1.6	nt	nt	nt	nt
O=C(NC1CCCCN(Cc2cccc(Cl)c2)C1=O)c1ccccc1 (stereo unspecified)	nt	nt	nt	-0.2	nt	nt	nt	nt
CC1(OC(=O)CCc2ccccc2)C(=O)C=C2C=C(c3ccc(C#N)cc3)N(CCc3c[nH]c4ccccc34)C=C2C1=O (stereo unspecified)	20.0*	1.4	-32.2	-4.9	-38.6	6.9	4.8	6.2
CCOc1ccc2nc(NC(=O)Nc3ccccc3)sc2c1	20.4*	-1.0	-54.7	-8.0	-20.7	3.4	3.5	-0.4
COC(=O)[C@]12C[C@H](CC(=O)NCc3cccc4ccccc34)C(=O)N(Cc3ccc(Cl)cc3Cl)C1=C[C@H](C(C)C)O[C@@H]2C1CC1	nt	nt	nt	-1.4	nt	nt	nt	nt
Cc1cc(C)c(OCCCCNCc2ccccc2)c(Cl)c1	19.4*	3.0	-46.3	-3.0	-27.9	5.8	12.2	0.7
Cc1cc(S(=O)(=O)NCc2ccc3c(c2)OCO3)ccc1F	-4.3	5.1	-25.6	-10.4	7.2	-1.4	nt	nt
Cc1cccc(OCc2n(CC(=O)OC3CC(C)CCC3C(C)C)c3ccccc3[n+]2C)c1 (stereo unspecified)	17.4*	-7.3	-49.0	nt	-47.6	9.0	1.5	5.6
CCOc1ccc(S(=O)(=O)N2CCNC(=O)C2)cc1	20.4*	1.5	-56.6	13.1	-0.3	0.1	-0.3	1.8
CCCCCn1nnnc1C1(C)CSCC(=O)N1Cc1ccco1 (stereo unspecified)	nt	nt	nt	1.6	nt	nt	nt	nt
O=C(Nc1nnc(Cc2c[nH]c3ccccc23)s1)c1ccc(Cl)cc1Cl	7.3	6.1	7.9	-59.0	-20.1	3.9	nt	nt
N/C(Cc1ccc(Cl)c(Cl)c1)=N\OC(=O)c1cccs1	43.5*	-2.9	-103.8	-6.7	-3.7	0.8	1.9	1.0
CCCCNC(=O)NC1CCN(CC(=O)Nc2ccc3c(c2)OCCO3)CC1	nt	nt	nt	11.8	nt	nt	nt	nt
C[C@@H]1[C@@H](O)C[C@@]2(CC(=O)c3ccccc3O2)O[C@H]1c1ccccc1	nt	nt	nt	-5.2	nt	nt	nt	nt
